Molecules are shown by their SMILES. “And” between values parts separate entries of the source, which are not always exact repeats. Equal values may be shown once. The whole screen tested about 16,000 compounds, of which about 5,800 (36%) were called active. Inconclusive results (about 23%) are left out. The list shows a part of the results. Unmarked numbers belong to inactive results. Calls follow the shape of the dose curve; as a rule, active = well fitted curve in the direction sought with a large enough effect; inconclusive = small, poorly fitted or top-dose-only effect, or effect the other way; inactive = no such curve, though single readings can be large or run the other way.

Data on 67 compounds can be found in PubChem BioAssay AID1851 (National Center for Advancing Translational Sciences (NCATS), 2009).
% is scaled to controls: 0 for no effect and ±100 for the full control effect.

For this assay, the target named is Cytochrome P450 2C19 (Homo sapiens) (UniProt P33261). In words: Cytochrome panel assay with activity outcomes. To be noted: recombinant CYP, pro-luciferin dealkylation, luminescence, p450-cyp2c19; series mostly up to 57.1 µM; activity, negative = inhibition: at the top concentration.
Cytochrome P450 2C19 (Homo sapiens), sequence (P33261 whole entry, looked up): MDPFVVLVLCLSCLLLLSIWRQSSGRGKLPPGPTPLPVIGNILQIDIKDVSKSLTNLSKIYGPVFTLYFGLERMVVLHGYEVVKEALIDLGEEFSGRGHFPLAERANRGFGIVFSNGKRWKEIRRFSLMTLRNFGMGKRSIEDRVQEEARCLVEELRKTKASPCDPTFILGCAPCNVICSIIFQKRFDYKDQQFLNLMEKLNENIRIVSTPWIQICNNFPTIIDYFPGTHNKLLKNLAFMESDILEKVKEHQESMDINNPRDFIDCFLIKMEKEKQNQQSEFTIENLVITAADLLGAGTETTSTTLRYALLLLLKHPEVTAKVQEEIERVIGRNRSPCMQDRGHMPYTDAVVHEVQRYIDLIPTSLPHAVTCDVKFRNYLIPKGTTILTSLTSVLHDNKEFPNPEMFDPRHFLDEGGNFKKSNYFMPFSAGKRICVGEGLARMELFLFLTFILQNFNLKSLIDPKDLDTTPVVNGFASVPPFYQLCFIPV
For orientation: AC50 means the midpoint of the concentration-response curve, whichever way the signal moves. Regarding `Cn1c(SCC(=O)N2CCN(S(=O)(=O)c3ccccc3)CC2)nc2ccccc21`, the AC50 is 15.8 µM (active).

As to `CCOC(=O)NNC1CC(=O)N(c2ccc(OC)cc2)C1=O` (configuration not stated), the “activity, negative = inhibition” value is 21.8%.

`CCc1cccc(NC(=O)CN(C)S(=O)(=O)c2cnc[nH]2)c1`: the AC50 was 0.447 µM (active).

Consider `COCC(=O)N1CCC2(CC1)CCN(C(=O)Nc1cccc(F)c1)CC2`, for which the “activity, negative = inhibition” value is -28.3%.

With `CC(=O)Nc1ccc(N2C(=O)CC(c3ccccc3)CC2=O)cc1`, the “activity, negative = inhibition” value is 0.0834%.

`CC(C)(C)NC[C@H](O)COc1cccc2c1CCC(=O)N2`: the “activity, negative = inhibition” value was 1.37% [at 25.6 µM].

`C[C@@H]1C(=O)N(C)C(=O)c2nc[nH]c21`: the “activity, negative = inhibition” value is 18%.

Turning to `CC(=O)Nc1ccc2c(c1)C(=Nc1ccc(C(=O)O)cc1)c1ccccc1-2`, the activity, negative = inhibition is 24.2% [at 11.4 µM].

In the case of `Cc1cc(N2CCOCC2)nc2ccc(Cc3ccc4nc(N5CCOCC5)cc(C)c4c3)cc12`, the activity, negative = inhibition is -39.6% [at 11.4 µM].

Take `Cc1c(C(=O)N2CCCCCC2)nnn1-c1nonc1N`: the AC50 was 7.94 µM (active).

Take `O=C1CC2(CCCC2)CC(=O)N1CCCCNC[C@H]1COc2ccccc2O1`: the “activity, negative = inhibition” value is -32.6%.

Take `Cc1ccc2[nH]c3c(c2c1)CN(C(=O)CN1c2ccc(F)cc2CCC1C)CC3` (configuration not stated): the AC50 was 3.55 µM (active).

Turning to `Cc1sc(N)c(C(=O)c2cccc(C(F)(F)F)c2)c1C`, the “activity, negative = inhibition” value is -19.2%.

Take `CCc1cc2c(=O)c(-c3cnn(-c4ccccc4)c3)coc2c(CN2CCOCC2)c1O`: the AC50 is 20 µM (active).

In the case of `C=CCN1CCc2c(cc(O)c(O)c2Cl)[C@H](c2ccccc2)C1`, the “activity, negative = inhibition” value is -40.1%.

Turning to `CN(CCC#N)C(=O)c1ccc(CNS(=O)(=O)c2ccc(F)cc2)cc1`, the AC50 was 17.8 µM (active).

In the case of `Cc1cc(C)nc(SCC(=O)Nc2ccccc2[N+](=O)[O-])n1`, the AC50 was 7.94 µM (active).

For the compound `O=C(c1ccco1)N1CCC2(CC1)CCN(c1cccc(-c3ccccc3)c1)CC2`, the AC50 is 10 µM (active).

Regarding `COC(=O)c1cc(Br)c(=O)n(CCc2ccc(O)cc2)c1`, the AC50 is 3.55 µM (active).

As to `CCCC/C=C/C(NC(=O)Oc1cccc(C(F)(F)F)c1)c1ccccc1` (configuration not stated), the AC50 is 3.16 µM (active).

Regarding `O=C(NCCOC12CC3CC(CC(C3)C1)C2)c1cccc(Br)c1`, the AC50 is 0.891 µM (active).

With `COc1cc(OC)c(NC(=S)Nc2cccc(C(C)=O)c2)cc1Cl`, the concentration at half-maximal activity (AC50) is 3.16 µM (active).

Take `Cc1cccc(Cn2ncc(Cl)c(Cl)c2=O)c1`: the AC50 is 8.91 µM (active).

Consider `O=C1C[C@@H](O)[C@@H](O)[C@H]2[C@@H]3C(=O)N(C[C@@H]4CCCO4)C(=O)[C@@H]3CC[C@H]12`, for which the activity, negative = inhibition was 43.9% [at 11.4 µM] and 16.6% [at 11.4 µM].

For the compound `Cc1sc(NC(=O)C2CCCCC2C(=O)O)c(C(N)=O)c1C` (configuration not stated), the “activity, negative = inhibition” value is 7.52%.

For the compound `O=c1ncn(-c2ccccc2F)c2ncccc12`, the “activity, negative = inhibition” value was -27%.

For the compound `Cc1n[nH]c(C)c1S(=O)(=O)N1CCOCC1`, the “activity, negative = inhibition” value is 2.95%.

On to `Cc1cnc(CNc2ccnc(-c3ccoc3)n2)cn1`, for which the “activity, negative = inhibition” value is -24.7%.

Regarding `Cc1[nH]nc(-c2ccc(O)cc2O)c1-c1ccc(Cl)cc1`, the AC50 was 0.282 µM (active).

With `CN(C)C(=O)c1ccc(-c2cncnc2NCc2cccnc2)cc1`, the AC50 was 2.51 µM (active).

In the case of `COc1ccc(OC)c2[nH]c(=O)c(CCNS(=O)(=O)c3ccc(C)cc3)cc12`, the AC50 is 15.8 µM (active).

In the case of `CCOC(=O)c1c(NC(=O)Nc2ccccc2)sc(C)c1C`, the AC50 is 5.01 µM (active).

Take `Nc1n[nH]c2ccccc12`: the activity, negative = inhibition was -23.5% [at 11.4 µM].

For `Fc1cccc(C2NC(=S)NC3=C2N2CCC3CC2)c1` (configuration not stated), the “activity, negative = inhibition” value was 7.94%.

Turning to `O=C(c1coc2ccccc2c1=O)N1CCN(c2cccc(C(F)(F)F)c2)CC1`, the AC50 was 14.1 µM (active).

For the compound `CCCN(C/C=C\I)[C@@H]1CCc2cccc(O)c2C1`, the “activity, negative = inhibition” value was -26.9%.

In the case of `Clc1ccc2c(c1)N=C(N1CCNCC1)c1ccccc1N2`, the “activity, negative = inhibition” value was 22.9%.

As for `COc1ccccc1-c1cc(Nc2ccc(F)cc2)ncn1`, the AC50 is 7.94 µM (active).

For `COc1ccc(Cc2nnc(NC(=O)c3ccc(Cl)c([N+](=O)[O-])c3)s2)cc1`, the “activity, negative = inhibition” value was 14.1%.

In the case of `CCOC(=O)C(=CNc1ncccc1C)C(=O)OCC`, the concentration at half-maximal activity (AC50) is 0.891 µM (active).

For the compound `CC(C)CC(=O)Nc1ccccc1-c1nnn(CC(=O)N2CCc3ccccc3C2)n1`, the AC50 is 14.1 µM (active).

As for `Cc1c(C2CCN(CCc3ccccc3)CC2)noc1-c1ccc(Cl)cc1`, the “activity, negative = inhibition” value was -37.6%.

`CNc1cc(CSC)nc(SCc2ccc(Cl)c(Cl)c2)n1`: the AC50 is 0.794 µM (active).

With `CCN(CC)C(=O)c1cc2cc([N+](=O)[O-])ccc2s1`, the AC50 was 15.8 µM (active).

As for `COC(=O)c1sccc1NC(=O)c1cc(-c2cc(C)ccc2C)nc2ccccc12`, the AC50 is 2.51 µM (active).

With `C(=N\N1CCN(C2c3ccccc3-c3ccccc32)CC1)/c1cccnc1`, the AC50 is 0.251 µM (active).

As for `CN(C)c1ccc(O)c2c1C[C@H]1C[C@H]3[C@@H](N(C)C)C(=O)C(C(N)=O)=C(O)[C@]3(O)C(=O)C1=C2O`, the “activity, negative = inhibition” value is -11.3% [at 25.6 µM].

Regarding `O=C(CCCN1C(=O)C2C3C=CC(C3)C2C1=O)N1CCN(c2ccccc2)CC1` (configuration not stated), the “activity, negative = inhibition” value was -27%.

With `CC(C)COP(=O)(OCC(C)C)C(O)c1ccccc1F` (configuration not stated), the AC50 result is “inactive”.

On to `CCOc1cc(NC(=S)NCC2CCCO2)c(OCC)cc1NC(=O)c1cccc(C)c1` (configuration not stated), for which the AC50 is 11.2 µM (active).

Regarding `O=C(O)c1ccccc1C(=O)Nc1nccs1`, the “activity, negative = inhibition” value is 22.9%.

On to `Cc1ccccc1-n1nc2c(c1NC(=O)c1ccc(S(=O)(=O)N(C)C)cc1)CSC2`, for which the “activity, negative = inhibition” value is -4.86%.

With `COCCNC(=O)COc1ccc(OCCNC[C@@H](O)COc2ccccc2)cc1`, the “activity, negative = inhibition” value was -29.3%.

As for `CC(C)(C)OC(=O)[C@H]([C@@H]1N[C@@H](C(=O)O)C(C)(C)S1)N1C(=O)c2ccccc2C1=O`, the activity, negative = inhibition was 36.7% [at 11.4 µM].

As for `Nc1c2c(nc3ccccc13)CCC[C@H]2O`, the “activity, negative = inhibition” value is -11.2%.

Take `COc1ccc(OC)c(NC(=O)Cn2cccc2)c1`: the AC50 was 6.31 µM (active).

Take `COc1ccc2[nH]cc(CCNc3nc(-c4ccc(C(=O)N(C)C)cc4)nc4ccccc34)c2c1`: the AC50 is 3.16 µM (active).

For the compound `COc1ccc(-c2nc3cnc(Nc4cccc(OC)c4)nc3n(CCC#N)c2=O)cc1`, the “activity, negative = inhibition” value is -34.1%.

Take `N#CCCn1cc(/C=N/O)c(-c2ccc(Cl)cc2)n1`: the AC50 was 7.94 µM (active).

On to `COc1ccc2c(c1)Cc1sc(NC(=O)c3ccco3)nc1-2`, for which the AC50 is 14.1 µM (active).

On to `CO[C@H]1COC(=O)C/C=C\[C@H](C)[C@H](OC)COC(=O)[C@@H](C)COC(=O)C/C=C\[C@@H]1C`, for which the activity, negative = inhibition was -8.22% [at 11.4 µM] and -6.35% [at 11.4 µM].

For the compound `COc1ccc([C@@H]2Sc3ccccc3N(CCN(C)C)C(=O)[C@@H]2OC(C)=O)cc1`, the “activity, negative = inhibition” value was 11.9%.

As to `Cc1ccccc1C(=O)NNC(=O)c1ccoc1C`, the “activity, negative = inhibition” value is -22.2%.

With `O=C(CSc1nc2ccccc2c(=O)n1CCCO)NCc1ccccc1`, the AC50 is 11.2 µM (active).

Take `NC(=O)CNC(=O)[C@@H]1CC2(CC(c3ccc(Cl)cc3)=NO2)CN1C(=O)c1ccccc1` (some centres not stated): the “activity, negative = inhibition” value is 2.94%.

With `C=Cc1c(C)c2cc3nc(cc4[nH]c(cc5nc(cc1[nH]2)C(C)=C5CCC(=O)O)c(CCC(=O)OC)c4C)[C@@]1(C)C3=CC=C(C(=O)OC)[C@H]1C(=O)OC` (tested in a mixture with another compound), the half-maximal activity concentration (AC50) was 1.26 µM (active).

As for `CNc1nc(-c2cccc(NS(C)(=O)=O)c2)nc2ccccc12`, the “activity, negative = inhibition” value is -23.8%.
